# Reference: the supplement of paper PMC10849652
# About 8,800 targets were measured; listed, in parts, are those with a hit and a random draw of the rest. About 0.5% of all pairs of compound and target were hits. Values without a mark were called inactive.
# How the values were obtained:
# Assay in all cases: log2 fold change, soluble protein after heating vs DMSO (PISA); higher = thermal stabilisation; K562 lysate, 10 uM; active = over 0.2 and 3.5 SD of the protein, either way, in both replicates (recomputed)
# ibrutinib = compound: C=CC(=O)N1CCC[C@@H](n2nc(-c3ccc(Oc4ccccc4)cc3)c3c(N)ncnc32)C1 [ibrutinib]
# Summary of the method: (§1)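 The values are log-two fold changes in thermal stability compared with solvent controls and come from duplicates. They were obtained by TMTpro 16plex LC-MS/MS, with channel sums equalised, on the supernatant after 21,000xg for 90 min. That supernatant came from crude K562 extract at 1 mg/mL protein treated with 10 μM compound for 30 min, heated for 3 min across 48°C-58°C, pooled and brought to 0.5% NP-40 at 4°C.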
# [1] = compound: CC(=O)c1cnc2ccc(-c3cc(Cl)c(O)c(Cl)c3)nc2c1N[C@H]1CC[C@H](CN(C)C)CC1
# Summary of the method: as §1
# ralimetinib = compound: CC(C)(C)Cn1c(N)nc2ccc(-c3[nH]c(C(C)(C)C)nc3-c3ccc(F)cc3)nc21 [ralimetinib]
# Summary of the method: as §1
# [2] = compound: CC(C)(O)CC(=O)NCCn1ccc2ncnc(Nc3ccc(Oc4cccc(C(F)(F)F)c4)c(Cl)c3)c21
# Summary of the method: as §1
# [3] = compound: CC(C)C1=C2N=C(C=C(N2N=C1)NCC3=CC=CC=C3)NCCCCCCN
# Summary of the method: as §1
# [4] = compound: CC1=C(C(CC(=O)N1)C2=CC=C(C=C2)C(F)(F)F)C(=O)NC3=C(C=C4C(=C3)C=NN4)F
# Summary of the method: as §1
# [5] = compound: CC1=C(C2=C(C=C1)C(=O)C3=CC=CC=C3N2CCCN)C
# Summary of the method: as §1
# [6] = compound: CC1=C(C=C(C=C1)NC(=O)C2=CC(=CC=C2)C(C)(C)C#N)NC3=CC4=C(C=C3)N=CN(C4=O)C
# Summary of the method: as §1
# [7] = compound: CC1=C(C=C(C=C1)NC(=O)C2=CC(=CC=C2)N(C)C)NC(=O)C3=CC=C(C=C3)O
# Summary of the method: as §1
# [8] = compound: CC1=CC=C(C=C1)SC2=C3C=C(SC3=CN=C2)C(=O)N
# Summary of the method: as §1
# vemurafenib = compound: CCCS(=O)(=O)Nc1ccc(F)c(C(=O)c2c[nH]c3ncc(-c4ccc(Cl)cc4)cc23)c1F [vemurafenib]
# Summary of the method: as §1
# [9] = compound: CCCS(=O)(=O)Nc1ccc(F)c(C(=O)c2c[nH]c3ncc(Cl)cc23)c1F
# Summary of the method: as §1
# barasertib = compound: CCN(CCCOc1ccc2c(Nc3cc(CC(=O)Nc4cccc(F)c4)[nH]n3)ncnc2c1)CCOP(=O)(O)O [barasertib]
# Summary of the method: as §1
# [10] = compound: CC[C@@H]1C(=O)N(C)c2cnc(Nc3ccc(C(=O)NC4CCN(C)CC4)cc3OC)nc2N1C1CCCC1
# Summary of the method: as §1
# volasertib = compound: CC[C@@H]1C(=O)N(C)c2cnc(Nc3ccc(C(=O)N[C@H]4CC[C@H](N5CCN(CC6CC6)CC5)CC4)cc3OC)nc2N1C(C)C [volasertib]
# Summary of the method: as §1
# [11] = compound: CCn1c(C(=O)N(C2CC2)C2CC2)cc2c3c(ncn3C)c(Nc3cc(C)n(C)n3)nc21
# Summary of the method: as §1
# [12] = compound: CCn1cc(-c2ccnc3[nH]c(-c4cccc(CN(C)C)c4)cc23)c(-c2ccc(NC(=O)N(C)C)cc2)n1
# Summary of the method: as §1
# [13] = compound: CN1CCC(CNc2ccc3ncc(-c4cccc(OC(F)(F)F)c4)n3n2)CC1
# Summary of the method: as §1
# saracatinib = compound: CN1CCN(CCOc2cc(OC3CCOCC3)c3c(Nc4c(Cl)ccc5c4OCO5)ncnc3c2)CC1 [saracatinib]
# Summary of the method: as §1
# sotrastaurin = compound: CN1CCN(c2nc(C3=C(c4c[nH]c5ccccc45)C(=O)NC3=O)c3ccccc3n2)CC1 [sotrastaurin]
# Summary of the method: as §1
# Chain of UniProt Q13015 (Q13015 whole entry, looked up): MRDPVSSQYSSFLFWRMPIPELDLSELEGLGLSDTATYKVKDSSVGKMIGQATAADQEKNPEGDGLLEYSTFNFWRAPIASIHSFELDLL
# Chain of UniProt O95777 (O95777 whole entry, looked up): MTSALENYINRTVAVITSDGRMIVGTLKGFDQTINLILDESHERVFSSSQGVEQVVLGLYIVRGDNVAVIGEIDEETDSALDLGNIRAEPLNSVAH
# Chain of UniProt Q2VIQ3 (Q2VIQ3 whole entry, looked up): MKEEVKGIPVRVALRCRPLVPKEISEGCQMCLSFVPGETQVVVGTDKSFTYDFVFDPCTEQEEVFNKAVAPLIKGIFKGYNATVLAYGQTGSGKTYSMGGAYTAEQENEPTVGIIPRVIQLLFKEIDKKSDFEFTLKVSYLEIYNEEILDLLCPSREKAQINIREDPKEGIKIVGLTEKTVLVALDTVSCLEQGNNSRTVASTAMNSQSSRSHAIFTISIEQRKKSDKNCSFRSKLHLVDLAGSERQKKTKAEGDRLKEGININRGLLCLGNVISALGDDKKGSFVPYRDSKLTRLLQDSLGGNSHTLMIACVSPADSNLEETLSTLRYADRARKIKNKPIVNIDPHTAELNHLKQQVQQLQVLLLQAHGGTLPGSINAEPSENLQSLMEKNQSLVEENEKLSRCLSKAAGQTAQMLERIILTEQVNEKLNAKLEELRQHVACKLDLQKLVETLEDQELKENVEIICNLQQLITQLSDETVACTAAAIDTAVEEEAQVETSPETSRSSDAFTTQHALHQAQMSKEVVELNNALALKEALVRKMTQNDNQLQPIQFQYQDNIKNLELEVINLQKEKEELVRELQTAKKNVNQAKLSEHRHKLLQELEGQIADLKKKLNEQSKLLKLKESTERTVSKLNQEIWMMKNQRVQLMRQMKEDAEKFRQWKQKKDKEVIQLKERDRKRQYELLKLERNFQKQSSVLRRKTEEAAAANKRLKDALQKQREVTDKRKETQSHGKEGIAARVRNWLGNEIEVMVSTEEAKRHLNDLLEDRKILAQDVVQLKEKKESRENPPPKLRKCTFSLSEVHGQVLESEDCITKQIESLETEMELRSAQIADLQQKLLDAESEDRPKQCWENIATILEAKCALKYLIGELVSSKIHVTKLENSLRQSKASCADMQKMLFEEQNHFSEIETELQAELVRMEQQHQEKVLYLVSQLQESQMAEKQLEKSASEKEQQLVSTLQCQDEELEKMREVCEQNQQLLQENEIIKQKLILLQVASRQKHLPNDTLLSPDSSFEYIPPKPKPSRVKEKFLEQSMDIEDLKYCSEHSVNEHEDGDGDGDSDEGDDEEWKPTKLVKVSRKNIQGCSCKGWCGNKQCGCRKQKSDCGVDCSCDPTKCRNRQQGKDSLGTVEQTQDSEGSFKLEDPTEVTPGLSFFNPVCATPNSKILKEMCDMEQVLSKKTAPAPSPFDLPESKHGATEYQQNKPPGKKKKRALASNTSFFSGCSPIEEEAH
# Chain of UniProt Q9UI95 (Q9UI95 whole entry, looked up): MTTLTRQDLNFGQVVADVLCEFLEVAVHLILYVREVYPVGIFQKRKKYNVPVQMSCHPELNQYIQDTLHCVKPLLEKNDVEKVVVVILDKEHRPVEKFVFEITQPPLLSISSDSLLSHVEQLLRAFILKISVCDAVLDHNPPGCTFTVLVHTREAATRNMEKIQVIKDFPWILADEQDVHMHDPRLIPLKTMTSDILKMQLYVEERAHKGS
# Chain of UniProt Q8N653 (Q8N653 whole entry, looked up): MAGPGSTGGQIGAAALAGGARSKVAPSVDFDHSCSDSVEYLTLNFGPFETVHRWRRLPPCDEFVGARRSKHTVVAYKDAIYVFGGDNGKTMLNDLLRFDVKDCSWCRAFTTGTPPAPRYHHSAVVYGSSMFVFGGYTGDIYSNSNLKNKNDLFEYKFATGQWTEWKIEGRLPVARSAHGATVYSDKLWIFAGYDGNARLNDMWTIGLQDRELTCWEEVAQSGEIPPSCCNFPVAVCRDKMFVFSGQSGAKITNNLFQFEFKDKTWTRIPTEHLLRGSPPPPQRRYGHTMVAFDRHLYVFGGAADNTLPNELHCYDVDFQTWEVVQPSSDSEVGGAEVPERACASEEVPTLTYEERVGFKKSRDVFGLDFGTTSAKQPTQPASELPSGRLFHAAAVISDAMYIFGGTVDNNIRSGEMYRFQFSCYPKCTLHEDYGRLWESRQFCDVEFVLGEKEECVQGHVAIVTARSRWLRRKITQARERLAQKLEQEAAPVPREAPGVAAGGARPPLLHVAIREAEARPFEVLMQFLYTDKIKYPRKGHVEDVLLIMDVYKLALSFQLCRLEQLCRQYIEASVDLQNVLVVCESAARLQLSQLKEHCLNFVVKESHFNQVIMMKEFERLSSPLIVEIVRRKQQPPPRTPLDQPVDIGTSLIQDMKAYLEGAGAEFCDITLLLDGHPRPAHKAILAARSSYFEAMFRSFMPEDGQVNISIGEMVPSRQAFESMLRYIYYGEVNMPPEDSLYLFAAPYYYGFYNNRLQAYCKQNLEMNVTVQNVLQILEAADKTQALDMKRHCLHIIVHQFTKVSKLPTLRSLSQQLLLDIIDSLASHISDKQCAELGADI
# Chain of UniProt P48449 (P48449 whole entry, looked up): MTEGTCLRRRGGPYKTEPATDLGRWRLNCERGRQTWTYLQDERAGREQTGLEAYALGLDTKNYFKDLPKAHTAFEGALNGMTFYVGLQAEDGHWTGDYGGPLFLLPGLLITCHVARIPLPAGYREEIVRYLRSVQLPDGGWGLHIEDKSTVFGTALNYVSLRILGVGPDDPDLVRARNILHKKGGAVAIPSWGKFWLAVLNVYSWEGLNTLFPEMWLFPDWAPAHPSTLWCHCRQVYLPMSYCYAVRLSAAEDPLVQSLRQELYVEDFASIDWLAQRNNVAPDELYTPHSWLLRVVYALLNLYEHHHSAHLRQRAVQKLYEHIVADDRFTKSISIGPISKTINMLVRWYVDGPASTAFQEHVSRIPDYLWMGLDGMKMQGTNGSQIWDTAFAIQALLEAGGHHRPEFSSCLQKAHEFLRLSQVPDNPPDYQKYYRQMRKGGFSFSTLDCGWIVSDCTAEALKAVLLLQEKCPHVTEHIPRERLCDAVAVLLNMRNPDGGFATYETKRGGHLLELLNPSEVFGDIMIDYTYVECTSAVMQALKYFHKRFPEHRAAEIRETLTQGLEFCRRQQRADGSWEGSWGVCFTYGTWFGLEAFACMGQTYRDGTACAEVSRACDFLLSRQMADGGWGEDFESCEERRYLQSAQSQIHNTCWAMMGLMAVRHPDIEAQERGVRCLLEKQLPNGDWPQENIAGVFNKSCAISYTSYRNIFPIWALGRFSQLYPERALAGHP
# Chain of UniProt Q15334 (Q15334 whole entry, looked up): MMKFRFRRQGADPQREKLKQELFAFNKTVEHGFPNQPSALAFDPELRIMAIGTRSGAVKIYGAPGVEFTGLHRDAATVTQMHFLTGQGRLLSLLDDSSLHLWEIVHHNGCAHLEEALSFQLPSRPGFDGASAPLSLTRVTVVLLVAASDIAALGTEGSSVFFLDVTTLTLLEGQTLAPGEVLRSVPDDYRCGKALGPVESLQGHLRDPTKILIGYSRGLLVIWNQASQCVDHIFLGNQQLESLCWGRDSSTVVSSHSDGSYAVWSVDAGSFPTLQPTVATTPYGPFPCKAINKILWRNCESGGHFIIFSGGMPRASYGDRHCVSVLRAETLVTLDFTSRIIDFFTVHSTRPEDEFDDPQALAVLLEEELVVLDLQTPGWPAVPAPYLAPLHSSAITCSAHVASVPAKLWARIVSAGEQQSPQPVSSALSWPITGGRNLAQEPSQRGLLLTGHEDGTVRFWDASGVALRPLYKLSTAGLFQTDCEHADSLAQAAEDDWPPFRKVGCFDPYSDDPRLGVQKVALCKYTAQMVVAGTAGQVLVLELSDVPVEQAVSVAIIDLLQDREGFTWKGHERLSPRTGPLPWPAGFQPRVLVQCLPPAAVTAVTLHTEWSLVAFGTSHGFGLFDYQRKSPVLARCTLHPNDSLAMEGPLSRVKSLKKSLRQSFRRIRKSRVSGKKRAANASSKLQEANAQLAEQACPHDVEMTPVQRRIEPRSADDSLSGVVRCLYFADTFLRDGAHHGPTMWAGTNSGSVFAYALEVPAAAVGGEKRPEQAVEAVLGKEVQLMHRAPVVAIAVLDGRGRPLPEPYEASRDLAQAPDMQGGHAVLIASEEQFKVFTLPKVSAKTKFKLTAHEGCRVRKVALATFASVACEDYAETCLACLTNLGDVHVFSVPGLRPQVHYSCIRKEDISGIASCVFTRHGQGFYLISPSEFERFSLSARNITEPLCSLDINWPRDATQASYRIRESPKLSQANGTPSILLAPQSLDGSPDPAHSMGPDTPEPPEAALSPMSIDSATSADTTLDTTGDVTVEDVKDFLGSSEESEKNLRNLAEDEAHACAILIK
# Chain of UniProt Q99797 (Q99797 whole entry, looked up): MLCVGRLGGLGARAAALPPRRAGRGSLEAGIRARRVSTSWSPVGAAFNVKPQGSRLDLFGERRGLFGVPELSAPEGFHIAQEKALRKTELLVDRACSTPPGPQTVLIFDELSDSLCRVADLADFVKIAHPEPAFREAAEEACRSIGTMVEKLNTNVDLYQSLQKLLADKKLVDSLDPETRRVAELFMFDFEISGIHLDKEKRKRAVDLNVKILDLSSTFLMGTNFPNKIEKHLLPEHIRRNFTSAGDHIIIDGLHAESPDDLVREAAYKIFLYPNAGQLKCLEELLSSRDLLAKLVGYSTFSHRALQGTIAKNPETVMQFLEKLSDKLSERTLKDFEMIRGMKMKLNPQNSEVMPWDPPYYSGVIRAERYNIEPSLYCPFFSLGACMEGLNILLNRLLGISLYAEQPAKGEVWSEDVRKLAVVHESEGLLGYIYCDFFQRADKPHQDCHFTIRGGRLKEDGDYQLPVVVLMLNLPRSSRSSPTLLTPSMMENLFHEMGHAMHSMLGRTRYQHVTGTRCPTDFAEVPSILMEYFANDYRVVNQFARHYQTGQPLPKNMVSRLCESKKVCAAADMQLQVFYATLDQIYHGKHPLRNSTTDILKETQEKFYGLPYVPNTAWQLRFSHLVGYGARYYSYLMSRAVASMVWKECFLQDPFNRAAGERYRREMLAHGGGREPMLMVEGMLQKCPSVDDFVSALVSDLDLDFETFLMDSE
Target,log2 fold change (ibrutinib),log2 fold change [1],log2 fold change (ralimetinib),log2 fold change [2],log2 fold change [3],log2 fold change [4],log2 fold change [5],log2 fold change [6],log2 fold change [7],log2 fold change [8],log2 fold change (vemurafenib),log2 fold change [9],log2 fold change (barasertib),log2 fold change [10],log2 fold change (volasertib),log2 fold change [11],log2 fold change [12],log2 fold change [13],log2 fold change (saracatinib),log2 fold change (sotrastaurin)
MLLT11 (UniProt Q13015),-0.057,0.077,0.032,-0.116,0.164,0.174,-0.037,0.326,-0.008,0.055,-0.054,-0.048,0.143,-0.199,0.1,0.05,-0.01,-0.049,0.118,-0.04
MAD2L2 (UniProt Q9UI95),-0.015,-0.173,0.103,-0.08,-0.03,-0.001,-0.059,0.053,-0.106,-0.132,-0.028,0.246,0.013,-0.065,0.044,0.089,-0.036,-0.051,0.079,-0.006
MPZL1 (UniProt O95297),0.01,-0.008,-0.01,0.022,-0.035,-0.006,0.003,0.02,-0.035,-0.036,0.037,0.001,0.024,0.057,0.035,0.027,0.262 (active),-0.052,0.045,-0.022
KIF4B (UniProt Q2VIQ3),0.027,0.005,0.004,-0.03,0.013,0.04,-0.018,0.01,0.002,-0.036,-0.026,0.047,-0.015,-0.102,-0.003,0.009,0.007,-0.073,-0.002,-0.01
MACO1 (UniProt Q8N5G2),0,0.043,-0.003,-0.04,0.01,0.018,-0.043,-0.023,-0.002,0.095,-0.114,-0.003,-0.063,0.296 (active),-0.009,0.025,0.113,-0.037,0.064,-0.01
LSS (UniProt P48449),-0.009,-0.018,0.14,0.072,0.026,0.013,-0.131,-0.003,-0.04,-0.065,0.016,-0.009,0.044,-0.078,0.434 (active),-0.009,-0.09,0.123,-0.043,0
LZTR1 (UniProt Q8N653),-0.074,-0.441,-0.023,0.102,0.009,0.048,-0.014,-0.001,0.113,0.041,0.026,-0.118,0.081,0.002,-0.125,-0.012,0,-0.047,-0.031,0.065
MRPL12 (UniProt P52815),0.082,-0.05,0.006,-0.013,-0.029,-0.042,0,0.026,0.012,0.076,0.01,-0.026,0.181,0.036,0.103,-0.019,-0.412 (active),-0.032,0.004,0.015
LETM1 (UniProt O95202),-0.006,-0.001,0.007,0.002,0.045,-0.026,0.026,0.036,0,0.037,0.029,0.005,-0.015,-0.012,0.01,-0.015,0.08,-0.287 (active),-0.002,-0.014
MBD2 (UniProt Q9UBB5),0.013,0.018,-0.043,-0.03,0.016,-0.013,-0.017,-0.053,-0.048,0.007,-0.014,0.016,-0.009,0.059,-0.021,0.073,-0.005,-0.007,-0.036,-0.089
LARP4B (UniProt Q92615),0,0.005,0.055,0.069,-0.02,-0.006,0.03,-0.094,0.037,0.014,-0.014,0.011,-0.033,-0.029,-0.042,0.08,-0.116,0.038,0.011,-0.019
LSM8 (UniProt O95777),0.051,0.012,0.055,-0.021,-0.02,-0.01,-0.011,0.03,-0.007,0.005,-0.054,0.018,0.355,-0.019,0.027,0,-0.058,0.052,-0.005,-0.017
MED14 (UniProt O60244),0.002,-0.013,0.017,-0.022,0.01,0.021,-0.029,-0.019,0.013,0.018,-0.078,0.003,0.015,-0.084,-0.023,0.008,-0.008,0.009,-0.001,0.008
LLGL1 (UniProt Q15334),0.007,0.091,0.071,0.015,-0.141,0.033,-0.058,0.019,0.174,-0.011,0.06,-0.052,-0.014,-0.057,0.02,-0.038,0.033,-0.008,-0.097,0.168
MARK2 (UniProt E9PC69),0.139,-0.053,0.014,-0.004,0.015,-0.012,-0.063,0.024,0.045,0.012,0.015,-0.005,0.027,0,0.028,-0.015,-0.013,-0.22,0.021,-0.026
MIPEP (UniProt Q99797),0.041,0.054,0.027,0.07,-0.02,-0.001,-0.003,-0.067,0.044,0.003,-0.026,0.004,0.006,-0.053,-0.029,0.029,-0.05,-0.015,0.001,-0.042
